{"source": "PubChem BioAssay (NCI)", "note": "The panel holds about 79,000 compounds, 15% with a hit somewhere; the sample as a whole holds those more often. Unmarked numbers belong to inactive results. Calls of active or inactive are those of the source. No stated cut-off is given here; in the data, active means growth inhibition above about 70%; inactive means the rest."}
{"assay": "NCI Yeast Anticancer Drug Screen. Data for the bub3 strain (AID 167)", "conditions": "S. cerevisiae bub3 mutant strain, at 50.0 µM, stronger effect = higher value", "summary_of_the_method": "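Growth of a checkpoint-deficient yeast mutant is measured after compound exposure. Values represent inhibition relative to vehicle.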"}
{"smiles": "[Cl][Cu][Cl].c1ccc2c(c1)Sc1ccccc1[N+]2=c1ccc2nc3ccccc3sc-2c1", "growth inhibition": "29.9%"}
{"smiles": "CC1c2ccccc2-c2ccccc21", "growth inhibition": "-1%"}
{"smiles": "Cc1nc2ccccc2c(=O)n1C", "growth inhibition": "-5.4%"}
{"smiles": "CC(=O)OCC(=O)C1(C)CCC2(C)CCC3(C)C(=CC(=O)C4C5(C)CCC(=O)C(C)(C)C5CCC43C)C2C1", "note": "(stereo not drawn)", "growth inhibition": "13.7%"}
{"smiles": "CC(=O)OC(C)c1cc2c(s1)C(=O)c1sccc1C2=O", "note": "(stereo not drawn)", "growth inhibition": "89.3% (active)"}
{"smiles": "O=[N+]([O-])c1ccc2c(c1)nc(-c1ccccn1)n2CCc1ccncc1", "growth inhibition": "56.2%"}
{"smiles": "COc1ccc2c(c1)s/c(=N/N)n2CCCS(=O)(=O)O", "growth inhibition": "5.4%"}
{"smiles": "NC(Cc1ccc(O)cc1)C(=O)OCc1ccccc1", "note": "(stereo not drawn)", "growth inhibition": "34.2%"}
{"smiles": "N#CSCC(=O)CCC(=O)O", "growth inhibition": "3.75%"}
{"smiles": "Brc1ccc(C2NC(c3ccccc3)c3c(ccc4ccccc34)O2)cc1", "note": "(stereo not drawn)", "growth inhibition": "52.3%"}
{"smiles": "CCN(CC)C(=O)c1cncc(C(N)=O)c1", "growth inhibition": "12.7%"}
{"smiles": "Cc1ccc(/C=C/c2cc(/C=C/c3ccc(C)cc3)c([N+](=O)[O-])cc2[N+](=O)[O-])cc1", "growth inhibition": "-1.4%"}
{"smiles": "Oc1ccc(Cl)cc1/C=N\\N=C\\c1cc(Cl)ccc1O", "growth inhibition": "3.15%"}
{"smiles": "Cc1nc(=S)c2cnn(-c3ccccc3)c2[nH]1", "growth inhibition": "-27.1%"}
{"smiles": "C=CCN(CC=C)C(=S)NC(=O)c1ccccc1", "growth inhibition": "28.3%"}
{"smiles": "O=CNC(Cc1cnc[nH]1)C(=O)O", "note": "(stereo not drawn)", "growth inhibition": "-25.5%"}
{"smiles": "CC(=O)Oc1ccc2ccccc2c1CN(C(C)=O)c1ccc(C)cc1", "growth inhibition": "1.7%"}
{"smiles": "c1ccc(-n2nnc3c2CCCC3)cc1", "growth inhibition": "-25.6%"}
{"smiles": "CCCCCCC1OCCO1", "growth inhibition": "-4.8%"}
{"smiles": "CCN(CC)C1=Nc2ccccc2N(c2ccccc2)C(SC)=C1", "growth inhibition": "2.25%"}
{"smiles": "Nc1ccc(N)c2cc(S(=O)(=O)O)ccc12", "growth inhibition": "-16.2%"}
{"smiles": "Cc1nc2nn[nH]n2c(=O)c1CCO", "growth inhibition": "-6.95%"}
{"smiles": "COc1nc(Cl)nc(C(N)=O)c1N", "growth inhibition": "-2.65%"}
{"assay": "NCI Yeast Anticancer Drug Screen. Data for the mlh1 rad18 strain (AID 175)", "conditions": "S. cerevisiae mlh1 rad18 strain growth inhibition; at 50.0 µM; stronger effect = higher value", "summary_of_the_method": "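Growth inhibition of the yeast strain was measured after compound exposure and expressed relative to vehicle-treated controls. The strain carries defined defects in DNA damage repair.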"}
{"smiles": "CC=C(c1ccccc1)c1ccccc1", "growth inhibition": "-15.2%"}
{"smiles": "CC(=O)c1ccc2c(c1)-c1ccc(C(C)=O)cc1-2", "growth inhibition": "-7.6%"}
{"smiles": "N#Cc1n[nH]n(C2CCCCC2)c1=O", "growth inhibition": "-14.2%"}
{"smiles": "CCC(C1=CCCCC1)c1nc2c([nH]1)c(=O)n(C)c(=O)n2C", "note": "(stereo not drawn)", "growth inhibition": "45.5%"}
{"smiles": "CCCCNS(=O)(=O)c1ccccc1", "growth inhibition": "20.4%"}
{"smiles": "CSc1ccc(NC(=O)NNP(=S)(Oc2ccc(C(C)(C)C)cc2)Oc2ccc(C(C)(C)C)cc2)cc1", "growth inhibition": "-6.2%"}
{"smiles": "CC(C(=O)O)C1(O)CCCCC1", "note": "(stereo not drawn)", "growth inhibition": "-8.4%"}
{"smiles": "CC(C)(N)COC(=O)c1ccc([N+](=O)[O-])cc1", "growth inhibition": "10.2%"}
{"smiles": "C=CCOC(=O)NC(Cc1ccc(O)cc1)C(=O)O", "note": "(stereo not drawn)", "growth inhibition": "-2.45%"}
{"smiles": "C/C(CC(=O)Nc1ccc(C)c(C)c1)=N\\NC(N)=O", "growth inhibition": "-24.2%"}
{"smiles": "O=C(c1ccccc1)C(O)(c1ccccc1)C(c1ccccc1)c1ccccc1", "note": "(stereo not drawn)", "growth inhibition": "8.05%"}
{"smiles": "CC(=O)OC1COC(n2cnc3c(N)ncnc32)C(OC(C)=O)C1OC(C)=O", "note": "(stereo not drawn)", "growth inhibition": "-4.2%"}
{"smiles": "O=C(Nc1cccc2ccccc12)c1ccc(Cl)c(Cl)c1", "growth inhibition": "72.3% (active)"}
{"smiles": "[O-][n+]1c2ccccc2nn1-c1ccccc1", "growth inhibition": "-13.8%"}
{"smiles": "COc1ccc(/C=C2/SC(=Nc3ccccc3)N(NC(=O)Cc3ccccc3)C2=O)c(OC)c1", "growth inhibition": "1.9%"}
{"smiles": "CCOc1c(Cc2ccccc2)c(=O)n2c3ccccc3n3c(=O)n(C)c(=O)c1c23", "growth inhibition": "-25%"}
{"smiles": "CCCCc1noc(N)c1SCC", "growth inhibition": "3.7%"}
{"smiles": "[Cl][Cu][Cl].c1ccc2c(c1)Sc1ccccc1[N+]2=c1ccc2nc3ccccc3sc-2c1", "growth inhibition": "35%"}
{"smiles": "CC1c2ccccc2-c2ccccc21", "growth inhibition": "20.4%"}
{"smiles": "Cc1nc2ccccc2c(=O)n1C", "growth inhibition": "3.95%"}
{"smiles": "CC(=O)OCC(=O)C1(C)CCC2(C)CCC3(C)C(=CC(=O)C4C5(C)CCC(=O)C(C)(C)C5CCC43C)C2C1", "note": "(stereo not drawn)", "growth inhibition": "15.4%"}
{"smiles": "CC(=O)OC(C)c1cc2c(s1)C(=O)c1sccc1C2=O", "note": "(stereo not drawn)", "growth inhibition": "89.5% (active)"}
{"smiles": "O=[N+]([O-])c1ccc2c(c1)nc(-c1ccccn1)n2CCc1ccncc1", "growth inhibition": "99.2% (active)"}
{"smiles": "COc1ccc2c(c1)s/c(=N/N)n2CCCS(=O)(=O)O", "growth inhibition": "12.2%"}
{"smiles": "NC(Cc1ccc(O)cc1)C(=O)OCc1ccccc1", "note": "(stereo not drawn)", "growth inhibition": "-3.75%"}
{"smiles": "N#CSCC(=O)CCC(=O)O", "growth inhibition": "-1.1%"}
{"smiles": "Brc1ccc(C2NC(c3ccccc3)c3c(ccc4ccccc34)O2)cc1", "note": "(stereo not drawn)", "growth inhibition": "86.4% (active)"}
{"smiles": "CCN(CC)C(=O)c1cncc(C(N)=O)c1", "growth inhibition": "14.2%"}
{"smiles": "Cc1ccc(/C=C/c2cc(/C=C/c3ccc(C)cc3)c([N+](=O)[O-])cc2[N+](=O)[O-])cc1", "growth inhibition": "1.2%"}
{"smiles": "Oc1ccc(Cl)cc1/C=N\\N=C\\c1cc(Cl)ccc1O", "growth inhibition": "8.85%"}
{"smiles": "Cc1nc(=S)c2cnn(-c3ccccc3)c2[nH]1", "growth inhibition": "-0.6%"}
{"smiles": "C=CCN(CC=C)C(=S)NC(=O)c1ccccc1", "growth inhibition": "2.25%"}
{"smiles": "O=CNC(Cc1cnc[nH]1)C(=O)O", "note": "(stereo not drawn)", "growth inhibition": "-30.2%"}
{"smiles": "CC(=O)Oc1ccc2ccccc2c1CN(C(C)=O)c1ccc(C)cc1", "growth inhibition": "-28.4%"}
{"smiles": "c1ccc(-n2nnc3c2CCCC3)cc1", "growth inhibition": "-1.65%"}
{"smiles": "CCCCCCC1OCCO1", "growth inhibition": "15.1%"}
{"smiles": "CCN(CC)C1=Nc2ccccc2N(c2ccccc2)C(SC)=C1", "growth inhibition": "14.5%"}
{"smiles": "Nc1ccc(N)c2cc(S(=O)(=O)O)ccc12", "growth inhibition": "7.9%"}
{"smiles": "Cc1nc2nn[nH]n2c(=O)c1CCO", "growth inhibition": "-51.6%"}
{"smiles": "COc1nc(Cl)nc(C(N)=O)c1N", "growth inhibition": "-4.85%"}
